PfHsp90 set2: reduces growth (ATP signal) of yeast expressing P. falciparum Hsp90; S. cerevisiae expressing PfHsp90, BacTiter-Glo ATP, 48 h; yeast lacking PDR1 and PDR3 efflux regulators; inhibition, % at 9.4 µM; hit rate 0.32% among 310,000; AID 504621;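 active means every replicate shows inhibition above about 80%, whatever the replicate mean, limit read from the data; inconclusive means mean inhibition reaches the set limit but some replicate falls short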
V-ATPase pHluor: yeast V-ATPase proton transport regulation by pHLuorin; hit rate 0.37% among 350,000; AID 504577; S. cerevisiae, pHLuorin cytosolic pH fluorescence; response, % at 10 µM; in the data active means response mostly above about 7.3%, no sharp cut-off; inactive means mostly below about 5.4%; further: actives read high
tim23-1 inh: tim23-1 yeast growth inhibition; S. cerevisiae tim23-1 growth, BacTiter-Glo luminescence, 24 h; inhibition, % at 20 µM; hit rate 1.3% among 330,000;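 active means growth inhibition of the mutant yeast at or above 50%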;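 further: temperature-sensitive mutant grown at 25 °C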
SKKanGAS inh: SKKanGAS growth inhibition | S. pyogenes SKKanGAS, kanamycin growth, BacTiter-Glo, 6 h | inhibition, % at 7.5 µM | hit rate 1.3% among 300,000 | AID 1662;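 active means mean replicate score, as percent of positive control median, at least 50; inconclusive means mean below 50 but one replicate at or above 50; inactive means mean and every replicate below 50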;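 further: strain carries kanamycin resistance gene driven by streptokinase promoter and grows in 40 µg/ml kanamycin; loss of luminescence reflects streptokinase promoter inhibition or plain growth inhibition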
TIM10 inh: inhibits growth of TIM10 yeast strain; S. cerevisiae TIM10 strain growth, BacTiter-Glo luminescence, 24 h; hit rate 1.4% among 330,000; AID 463195; inhibition, % at 10 µM;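 active means inhibition of 40% or more at the single tested concentration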;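 further: wild-type TIM10 isogenic control strain grown at permissive 25 °C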
tim10-1 inh: growth inhibitors of tim10-1 mutant yeast; AID 463190; inhibition, % at 20 µM; hit rate 2.2% among 330,000; S. cerevisiae tim10-1 ts strain growth, BacTiter-Glo, 24 h;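 active means inhibition of at least 40%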;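 further: mutant grown at 25 °C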
tim10-1 conf: confirmation of tim10-1 mutant yeast growth inhibitors. shares compounds with tim10-1 inh. AID 463213. inhibition, % at 20 µM. hit rate 56% among 7,400. S. cerevisiae tim10-1 ts strain growth, BacTiter-Glo, 24 h;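 active means inhibition of yeast growth at or above a set limit in either of two repeat tests at 20 µM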;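 further: tim10-1 mutant grown at permissive 25 °C to find synthetic lethal compounds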
tim10 confirm: TIM10 yeast growth inhibition, confirmed | shares compounds with TIM10 inh | S. cerevisiae tim10 strain growth, BacTiter-Glo luminescence, 24 h | hit rate 63% among 4,600 | inhibition, % at 10 µM;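 active means inhibition of yeast growth at or above a set limit in either of two replicates at 10 µM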; further: this counterscreen used the strain with wild-type TIM10
tim23-1 confirm: confirmation of tim23-1 mutant yeast growth inhibitors. shares compounds with tim23-1 inh. S. cerevisiae tim23-1 growth, BacTiter-Glo luminescence, 24 h. inhibition, % at 20 µM. hit rate 83% among 4,400;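 active means inhibition above about 39% in either of two replicate wells at 20 µM, limit read from the data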;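 further: temperature-sensitive tim23-1 mutant grown at 25 °C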
Each line names hits and unclear results; the compound was inactive in the other large screens (follow-up assays come after a bar, where shown). Only some compounds are listed: those with a hit (about 4.6% of all), similar ones and a draw of the others.

CCC1(CC)NC(=O)N(CC(=O)OC(C)C(=O)Nc2ccc(Cl)cn2)C1=O (stereo not drawn)	none
CCOc1ccccc1C(=O)N/N=C/c1coc2ccc(Cl)cc2c1=O	tim23-1 inh 68.3, TIM10 inh 70.7, tim10-1 inh 67.1 (no result: SKKanGAS inh) | tim10-1 conf 53.8 | tim10 confirm inactive | tim23-1 confirm 68.9
CC(C)CC(c1nnnn1Cc1ccc2c(c1)OCO2)N1CCC(C(N)=O)CC1 (stereo not drawn)	none
COc1ccc(-c2cn(-c3ccc(C)cc3C)c(=O)[nH]2)cc1OC	none
O=S(=O)(c1ccc(Cl)nc1)N1CCCc2ccccc21	none
Cc1ccc2c(c1)c1ccc3c(c1n2C)C(=O)C=CC3=O	PfHsp90 set2 inconclusive, tim23-1 inh 73, TIM10 inh 63, tim10-1 inh 63 (no result: SKKanGAS inh) | tim10-1 conf 56 | tim10 confirm 94 | tim23-1 confirm 42
CN(C(=O)COC(=O)c1ccc2c(=O)n3c(nc2c1)CCC3)c1ccccc1	none
Cn1c(CS(=O)Cc2c(Cl)cccc2Cl)nnc1SCc1c(Cl)cccc1Cl (stereo not drawn)	none
N#Cc1cc(N)ccc1Sc1ccc(Cl)cc1	tim23-1 inh 69, tim10-1 inh 55 | tim10-1 conf 31 | tim23-1 confirm 48
COc1ccc(C(=O)NNC(=O)c2ccc(F)c(S(=O)(=O)N3CCOCC3)c2)cc1	none (no result: PfHsp90 set2, SKKanGAS inh)
Cc1ccccc1C(=O)NN1C(=O)CSC1=S	none (no result: PfHsp90 set2)
CC(C)[C@@H](NC(=O)C1CCC(CNC(=O)[C@H](Cc2ccccc2)NC(=O)OC(C)(C)C)CC1)C(=O)O (stereo partly drawn)	none (no result: tim23-1 inh, TIM10 inh, tim10-1 inh)
COc1cc(C)ccc1OCc1cc(C(=O)NCCN2CCOCC2)no1	none
Cc1ccc(NC(=S)N2CCN(S(=O)(=O)c3ccc(F)cc3)CC2)cc1	none
C=CCn1c(O)c(/C=C2\C=NN=C2c2ccccc2)sc1=S	tim23-1 inh 51, tim10-1 inh 43 | tim10-1 conf 35 | tim23-1 confirm 51
O=C(Oc1c(Cl)cc(Cl)c2cccnc12)c1cccs1	PfHsp90 set2 99, tim23-1 inh 56, SKKanGAS inh 92, TIM10 inh 64, tim10-1 inh 44 | tim10-1 conf 48 | tim10 confirm 57 | tim23-1 confirm 62
NC(=S)N/N=C/c1ccc(-c2cc(Cl)cc(Cl)c2)o1	none
CCCOc1ccc(N)cc1N	tim23-1 inh 56, tim10-1 inh 50 | tim10-1 conf inactive | tim23-1 confirm inactive
Cc1nn2c(NCc3ccccn3)cc(C(C)(C)C)nc2c1-c1ccccc1	PfHsp90 set2 120, tim23-1 inh 58, SKKanGAS inh 97, TIM10 inh 56, tim10-1 inh 62 | tim10-1 conf 37 | tim10 confirm 72 | tim23-1 confirm 62
CC1(c2ccccc2Br)NC(=O)N(CC(=O)NC2CCCCC2)C1=O (stereo not drawn)	none (no result: SKKanGAS inh)
NC(=O)[C@H]1CC2(CC(c3cccc(NC(=O)[C@H]4CCC(=O)N4)c3)=NO2)CN1C(=O)c1cc([N+](=O)[O-])cc([N+](=O)[O-])c1 (stereo partly drawn)	none
O=c1[nH]cnc2c1c(-c1ccccc1)cn2-c1cccc(Cl)c1	tim23-1 inh 60, tim10-1 inh 46 | tim10-1 conf 36 | tim23-1 confirm 38
O=C(Nc1nc(-c2cccs2)c(C(=O)C(F)(F)F)s1)c1ccco1	tim23-1 inh 62.4, TIM10 inh 55.6, tim10-1 inh 55.6 | tim10-1 conf 72.8 | tim10 confirm 58.8 | tim23-1 confirm 78.8
NNC(=O)/C(=N/Nc1ccccc1)S(=O)(=O)c1ccc(Cl)cc1	tim23-1 inh 69, SKKanGAS inh 74, tim10-1 inh 56 | tim10-1 conf 49 | tim23-1 confirm 59
CC1(C)COC(/C=C/c2cccc([N+](=O)[O-])c2)=N1	tim23-1 inh 58.8, TIM10 inh 46.8, tim10-1 inh 60.0 | tim10-1 conf 42.6 | tim10 confirm 45.5 | tim23-1 confirm 40.5
COc1ccc(OC)c(NC(=O)c2ccccc2OC(C)=O)c1	tim23-1 inh 54.0, tim10-1 inh 62.4 | tim10-1 conf 32.2 | tim23-1 confirm 49.5
COc1cc(-c2noc(C)c2C(=O)NCCCN2CCOCC2)cc(OC)c1OC	none (no result: SKKanGAS inh)
C[C@H]1CN([C@@H](C)CO)C(=O)c2cc(Br)cnc2O[C@H]1CN(C)C(=O)C1CC1	none (no result: PfHsp90 set2, tim23-1 inh, SKKanGAS inh, TIM10 inh, tim10-1 inh)
COc1cc(OC)cc(-c2nc3ccccc3c(=O)n2OC(=O)c2ccc(Br)cc2)c1	tim23-1 inh 58, TIM10 inh 61, tim10-1 inh 49 | tim10-1 conf 38 | tim10 confirm 35 | tim23-1 confirm 72
O=C(NNS(=O)(=O)c1ccc(C(F)(F)F)cc1)c1cnn(-c2ccccc2)c1C(F)(F)F	none
Cc1ccc2c(c1)[C@H]1[C@H](CO2)[C@H](c2ccccc2)[C@]2(C)C(=O)Nc3cc(F)ccc3C(=O)N12	none (no result: SKKanGAS inh)
CCCCn1nnc(NC(=O)c2ccc(-c3cccc(Cl)c3)o2)n1	tim23-1 inh 72, TIM10 inh 45, tim10-1 inh 50 (no result: V-ATPase pHluor) | tim10-1 conf 51 | tim10 confirm 47 | tim23-1 confirm 74
CN1c2ccccc2C(C)(C)C12C=Cc1cc(O)ccc1O2 (stereo not drawn)	tim23-1 inh 54.5, TIM10 inh 43.2, tim10-1 inh 51.9 (no result: PfHsp90 set2) | tim10-1 conf 41.2 | tim10 confirm 42.3 | tim23-1 confirm 52.4
CCCCOC(=O)Sc1nc2ccccc2o1	tim23-1 inh 74, TIM10 inh 64, tim10-1 inh 49 | tim10-1 conf 49 | tim10 confirm 43 | tim23-1 confirm 44
CCn1c(O)c(C2=c3ccccc3=NC2=O)c2cc(Br)ccc21	tim23-1 inh 75, TIM10 inh 60, tim10-1 inh 61 (no result: PfHsp90 set2, V-ATPase pHluor) | tim10-1 conf 51 | tim10 confirm 68 | tim23-1 confirm 69
O=C(CN(Cc1ccc(F)cc1)C(=O)CCC(=O)Nc1ccccn1)NCCc1ccccc1	none
O=C(c1ccccc1)c1ccc2cc(O)ccc2c1	tim23-1 inh 59.2, tim10-1 inh 47.8 | tim10-1 conf 34.7 | tim23-1 confirm 53.0
O=C(NNC(=O)c1ccncc1)Nc1cc(Cl)ccc1Cl	none (no result: tim23-1 inh, SKKanGAS inh, TIM10 inh, tim10-1 inh)
CC(C)N1C(=O)/C(=C/c2nc3ccccc3c(=O)n2-c2ccccc2)c2ccccc21	tim23-1 inh 60, TIM10 inh 47, tim10-1 inh 46 | tim10-1 conf 40 | tim10 confirm 44 | tim23-1 confirm 58
CCOC(=O)CSc1cc(CSc2ccccc2)nc(-c2ccccc2)n1	none (no result: PfHsp90 set2)
CC(C)C(=O)Nc1ccc(N2CCCC2)c(Cl)c1	none
CC(C)(C)c1ccc(S(=O)(=O)N2CCN(CCC#N)CC2)cc1	tim23-1 inh 51, tim10-1 inh 50 (no result: PfHsp90 set2) | tim10-1 conf inactive | tim23-1 confirm inactive
CCCC(=O)Nn1cnc2c(c1=O)C1(CCCCC1)Cc1ccccc1-2	tim23-1 inh 53, TIM10 inh 52, tim10-1 inh 41 | tim10-1 conf 44 | tim10 confirm 40 | tim23-1 confirm 52

Source: PubChem BioAssay (several laboratories)
